From PubChem BioAssay
The list is not random: actives were taken first. Their share in the collection is about 18%.
TDP1 cell CPT: DT40-hTDP1 cell growth loss with CPT; chicken DT40 Tdp1-/-;hTDP1 cells + 20 nM CPT, ATP luminescence, 48 h; Potency, µM (highest dose often 46.2 µM), for the others: at the highest dose activity change, negative = growth inhibition, most hits filed as inhibitors; 420,000 tested, 12% active; note: potency is the fitted concentration of half-maximal effect; nearly all actives have a fitted effect of over 55% in size
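Chicken DT40 Tdp1-/- cells stably complemented with human TDP1 were seeded at 400 cells/well in medium containing 20 nM camptothecin, exposed to pin-transferred compounds, and grown at 37 °C for at least 48 hr. Viability was read as ATP luminescence.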
TDP1 cell noCPT: qHTS for Inhibitors of human tyrosyl-DNA phosphodiesterase 1 (TDP1): qHTS in cells in absence of CPT; DT40 Tdp1-/- hTDP1 cells, no CPT, ATP luminescence, 48 h; Potency, µM (titrated, usually from 46.2 µM), for the others: at the top dose activity change, negative = growth inhibition, usual class: inhibitors; 420,000 tested, 15% active; note: potency is the fitted concentration of half-maximal effect; nearly all actives have a fitted effect of over 55% in size
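Stably hTDP1-transfected Tdp1-null chicken DT40 cells were treated with library compounds minus camptothecin and grown for at least 48 hr at 37 °C, after which cellular ATP was quantified by luminescence.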
VP16 counter: Gal4-VP16 reporter inhibition counter-screen; Drosophila S2 Gal4-VP16 UAS-luciferase, luminescence, 20 h; Potency, µM (series often up to 53.6 µM), for the others: at the highest dose activity, negative = inhibition, usual class: inhibitors; 310,000 tested, 3.5% active;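 note: Gal4-VP16 expression switched on by copper sulfate through the metallothionein promoter; potency is the fitted concentration of half-maximal effect; nearly all actives have a fitted effect of over 50% in size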
LDHA block: LDHA (human) enzyme inhibition; purified LDHA, NADH/diaphorase-resazurin fluorescence; hits give low values; activity change, % (values are at about 110 or 230 µM); 480,000 tested, 0.15% active; in the data active = activity change below about -30%; inconclusive = mostly about -25% to -30%;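 note: plate controls were DMSO wells for no effect and wells without enzyme for full effect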
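Resorufin fluorescence (ex540/em590), read at 0 and 20 min after diaphorase/resazurin addition, reports the NADH left after a 5 min room-temperature reaction of 2 nM human LDH5 with 0.06 mM NADH and 0.2 mM pyruvate.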
RORg inh: blocks mouse ROR gamma transcriptional activity. P51450. Drosophila S2 Gal4-RORgamma UAS-luciferase reporter, 20 h. Potency, µM (top dose mostly 53.6 µM), without a hit: top-dose activity change, negative = inhibition, actives largely listed as inhibitors. 310,000 tested, 5.4% active; note: potency is the fitted concentration of half-maximal effect; nearly all actives have a fitted effect of over 60% in size
Target sequence (P51450 whole entry, looked up, the tested form may be a part): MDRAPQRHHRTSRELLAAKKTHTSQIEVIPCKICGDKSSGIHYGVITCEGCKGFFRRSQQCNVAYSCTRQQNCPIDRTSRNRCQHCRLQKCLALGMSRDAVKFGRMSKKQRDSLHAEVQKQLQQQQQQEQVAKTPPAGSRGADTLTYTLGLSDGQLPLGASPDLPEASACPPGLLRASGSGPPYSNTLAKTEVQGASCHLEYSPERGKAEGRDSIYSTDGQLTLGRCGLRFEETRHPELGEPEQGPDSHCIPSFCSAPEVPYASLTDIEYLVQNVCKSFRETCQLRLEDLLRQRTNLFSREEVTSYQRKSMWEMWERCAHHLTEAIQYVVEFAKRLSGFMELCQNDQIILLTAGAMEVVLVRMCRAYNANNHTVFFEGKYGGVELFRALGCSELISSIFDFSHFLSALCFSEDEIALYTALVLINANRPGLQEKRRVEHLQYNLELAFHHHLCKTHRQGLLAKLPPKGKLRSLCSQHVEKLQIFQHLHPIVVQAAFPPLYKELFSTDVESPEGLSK
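Luminescence from a UAS-regulated Photinus luciferase reporter in stably transfected Drosophila Schneider cells is measured; decreased signal marks ROR gamma inhibition. Fusion expression is induced by 700 uM copper sulfate for 20 hr.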
IL1B secr inh: inhibitors of inflammasome signaling (IL-1 beta secretion); THP-1 LPS/ATP IL-1B secretion, AlphaLISA, 16 h; hits give low values; activity change, % at 57.5 µM; 360,000 tested, 4.7% active; AID 743279; in the data active = activity change below about -50%; inconclusive = mostly about -30% to -49%
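THP-1 cells pretreated 1 hr with compounds (up to 57.5 uM final), then stimulated with LPS (250 ng/mL final) plus ATP (1.25 mM final); secreted IL-1B measured by AlphaLISA after 16 hr, decreased signal indicating inhibition.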
* marks the source's active call; other numbers are inactive results. Unless noted, calls come from the whole dose curve; as a rule, active = well fitted curve in the direction sought with a large enough effect; inconclusive = small, poorly fitted or top-dose-only effect, or another doubt; inactive = no such curve, though single readings can be large; an effect the other way counts as inactive or inconclusive. Unless noted, % is set by controls: 0 for no effect and ±100 for the full control effect.

`CN(Cc1ccccc1)C(=O)c1ccc(NC(=O)Cc2ccc(NC(=O)C3CCN(C(=O)C4CCCCC4)CC3)cc2)cc1` gave TDP1 cell CPT 23µM*, TDP1 cell noCPT 16µM*, LDHA block -5 and IL1B secr inh 29.
Screening CCc1ccc(N(C(=O)c2snc(C(N)=O)c2N)C(C(=O)NCC2CCCO2)c2cccs2)cc1 (configuration not stated) returned TDP1 cell CPT inconclusive, TDP1 cell noCPT 21µM*, VP16 counter -6%, LDHA block 3, RORg inh 38% and IL1B secr inh 14.
CC1Cc2ccccc2N1C(=S)NC(=O)c1ccc(Cl)cc1Cl (configuration not stated) was read as TDP1 cell CPT inconclusive, TDP1 cell noCPT 10µM*, VP16 counter 0.71µM*, LDHA block 0, RORg inh 0.35µM* and IL1B secr inh 22.
For CCOC(=O)[C@@H]1[C@H]2COc3ccc(Br)cc3[C@H]2N2C(=O)N(c3ccc(Br)cc3)C(=O)[C@]12C the results were TDP1 cell CPT inconclusive, TDP1 cell noCPT inconclusive, VP16 counter -12%, LDHA block 0, RORg inh 3% and IL1B secr inh 8.
For O=S1(=O)CCO[C@H]2CCCC[C@@H]2N1Cc1ccc(Cl)cc1 the results were TDP1 cell CPT inconclusive and TDP1 cell noCPT 20µM*.
`Cc1ccc(S(=O)(=O)N2CCC(C(=O)Nc3ccc(S(=O)(=O)N4CCCC4)cc3)CC2)cc1C` gave TDP1 cell CPT inconclusive, TDP1 cell noCPT 18µM*, LDHA block -5 and IL1B secr inh 5.
`CC(C)CN=CC1=C(O)c2ccccc2C1=O` gave TDP1 cell CPT 5%, TDP1 cell noCPT -7%, VP16 counter -22%, LDHA block -15, RORg inh -25% and IL1B secr inh -15.
`COc1ccc(OC)c(NC(=S)N2CCC(C(O)(c3ccccc3)c3ccccc3)CC2)c1` gave TDP1 cell CPT -9%, TDP1 cell noCPT inconclusive, VP16 counter inconclusive, LDHA block 4, RORg inh 16µM* and IL1B secr inh 0.
Screening Cc1cccc(NC(=O)CCN2C(=O)c3cccc([N+](=O)[O-])c3C2=O)c1 returned TDP1 cell CPT 1%, TDP1 cell noCPT 18%, VP16 counter -5%, LDHA block 2, RORg inh 6% and IL1B secr inh 16.
For CC1CCN(CCOCCOc2ccc(Br)cc2Cl)CC1 the results were TDP1 cell CPT 18µM*, TDP1 cell noCPT 21µM*, VP16 counter -2%, LDHA block inconclusive, RORg inh -15% and IL1B secr inh inconclusive.
Screening CCC(CO)Oc1cc(NC(=O)c2ccc(C)cc2)c2ncn(C(C)C)c2c1 (configuration not stated) returned TDP1 cell CPT 23µM*, TDP1 cell noCPT inconclusive, LDHA block 8 and IL1B secr inh inconclusive.
Screening Cc1nn(-c2ccccn2)c2c1-c1nc(N)sc1CC2 returned TDP1 cell CPT 20µM*, TDP1 cell noCPT 18µM* and LDHA block 24.
For CCCCCCCCOc1ccc(C2CC(=O)NC2=O)cc1 (configuration not stated) the results were TDP1 cell CPT -9%, TDP1 cell noCPT -18%, VP16 counter 27%, LDHA block 2, RORg inh 21% and IL1B secr inh -3.
`COc1ccc(C(=O)N/N=C/c2ccc(OC(=O)c3ccccc3)cc2)cc1` gave TDP1 cell CPT -12%, TDP1 cell noCPT -16%, VP16 counter -6%, LDHA block -4, RORg inh -23% and IL1B secr inh -8.
Screening O=C(C1=C[C@@H](c2ccc(Br)cc2)C[C@@H](OCc2ccc(CO)cc2)O1)N1CCN(Cc2ccc3c(c2)OCO3)CC1 returned TDP1 cell CPT inconclusive, TDP1 cell noCPT 18µM*, VP16 counter 4%, LDHA block 1, RORg inh inconclusive and IL1B secr inh -25.
Screening O=C(Nc1ccc(F)c(Cl)c1)c1ccc2c(=O)n3c(nc2c1)CCCCC3 returned TDP1 cell CPT 16µM*, TDP1 cell noCPT 21µM*, VP16 counter 1%, LDHA block -4, RORg inh 31% and IL1B secr inh -10.
CCN(CC)C(=O)c1[nH]cnc1C(=O)N[C@@H](CC(C)C)C(=O)OC(C)(C)C was read as TDP1 cell CPT -21%, TDP1 cell noCPT -16%, VP16 counter inconclusive, LDHA block -2, RORg inh inconclusive and IL1B secr inh 42.
COc1ccc(CCn2c(-c3ccc(Cl)cc3)n[nH]c2=S)cc1OC was read as TDP1 cell CPT inconclusive, TDP1 cell noCPT -16%, VP16 counter inconclusive, LDHA block -4, RORg inh 1.6µM* and IL1B secr inh 24.
Cc1cc(C)c(CN2CCN(Cc3ccc(C)o3)C(CCO)C2)c(-n2cccn2)c1 (configuration not stated) was read as TDP1 cell CPT inconclusive, TDP1 cell noCPT 23µM*, VP16 counter 12%, LDHA block -9, RORg inh 0% and IL1B secr inh -7.
For CCOC(=O)c1[nH]c2c(c1Cc1ccccc1OC)C(=O)CC(c1ccccc1)C2 (configuration not stated) the results were TDP1 cell CPT inconclusive, TDP1 cell noCPT inconclusive and LDHA block -4.
Screening Cc1cccc(N(Cc2ccccc2)C(=O)c2ccc(F)c(S(=O)(=O)N3CCOCC3)c2)c1 returned TDP1 cell CPT inconclusive, TDP1 cell noCPT inconclusive, LDHA block -3 and IL1B secr inh -7.
Screening O=C(Nc1ccccc1)c1ccc(OCc2ccccc2)cc1 returned LDHA block 0.
Screening CCCn1c(C)cc(/C=C(\C#N)C(=O)O)c1C returned TDP1 cell CPT 8%, TDP1 cell noCPT 10%, VP16 counter 4%, LDHA block -11, RORg inh -2% and IL1B secr inh -10.
Screening COc1cc(CN(CC2CCCO2)C(=O)COc2ccc(Cl)cc2C)cc(OC)c1OC (configuration not stated) returned LDHA block 7.
`COc1cccc(C(=O)NC2CCCc3c2cnn3-c2ccc(C)c(C)c2)c1OC` (configuration not stated) gave TDP1 cell CPT inconclusive, TDP1 cell noCPT inconclusive, VP16 counter -24%, LDHA block -2, RORg inh 44% and IL1B secr inh -4.
Screening O=C(C1COc2ccccc2O1)N1CCCC1 (configuration not stated) returned TDP1 cell CPT -9%, TDP1 cell noCPT 3%, VP16 counter 7%, LDHA block -3, RORg inh -2% and IL1B secr inh 13.
Screening CCCSc1nc2c(c(=O)n(C)c(=O)n2C)n1Cc1cccc2ccccc12 returned LDHA block -4.
Screening O=C(NC(=O)c1ccccc1)Nc1ccc(-c2cc(C(F)(F)F)nn2-c2ccccc2)cc1 returned TDP1 cell CPT -27%, TDP1 cell noCPT -8% and LDHA block 1.
`CCOC(=O)CNC(=O)Nc1cc(C(=O)NCc2ccc(OC)cc2)ccc1N1CCCC1` gave LDHA block 8.
